About 83,000 compounds went through this panel and 20% of them were active in at least one assay; those are over-represented in the sample as a whole.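 In brief: 96-well plates, 48 h treatment, single concentration, percent growth endpoint.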 Activity calls are given as the source filed them. Rule for the calls: active = growth percent below 10; inactive = the rest.
Legend:
Assay in all cases: NCI-60 one-dose screen, 48 h (100 = growth as untreated, 0 = no growth, -100 = all killed)
Settings in all cases: 10 µM unless noted
[1] = tested on: SK-MEL-2 melanoma
[2] = tested on: EKVX NSCLC
[3] = tested on: SN12C renal
[4] = tested on: UO-31 renal
[5] = tested on: TK-10 renal
[6] = tested on: ACHN renal
[7] = tested on: CAKI-1 renal
[8] = tested on: CCRF-CEM leukemia
[9] = tested on: MOLT-4 leukemia
[10] = tested on: A498 renal

Measured: growth

CCOC(=O)c1ccc2c(c1)[n+](=O)c(C(=O)C1CCCS1)c(C(F)(F)F)n2[O-] (stereo not given)
active: [1] -87.3% | [2] -77% | [3] -47.3% | [4] -92.4% | [5] -96.5% | [6] -86.9% | [7] -85.4% | [8] -44% | [9] -67.3%

CN1CCN(CCOc2ccc(-c3cnc4c(-c5ccccc5F)cnn4c3)cc2)CC1
inactive: [1] 91.9% | [2] 68.4% | [3] 60.7% | [4] 39.1% | [5] 71% | [6] 55.7% | [7] 45.8%
active: [8] 5.37% | [9] -9.43%

O=C1OC(c2ccc(Cl)c(Cl)c2)=C/C1=C/c1cccc([N+](=O)[O-])c1
inactive: [1] 102% | [2] 91.8% | [3] 93% | [4] 68% | [5] 179% | [6] 100% | [7] 91.3% | [10] 101% | [8] 103% | [9] 103%

CN(C)c1ccc(N=C2C=CC(=O)C=C2)cc1
inactive: [1] 97.1% | [2] 75.3% | [3] 92% | [4] 73.7% | [5] 111% | [6] 69.3% | [7] 81% | [10] 93.1% | [8] 75.5% | [9] 51.3%

CC/C=C\C[C@H]1CC=C2C(=O)C=C[C@@H]2CC=CCCCC(=O)O[C@@H](CCCCC)CC=C2C(=O)C=C[C@@H]2CC=CCCCC(=O)O[C@@H](CCCCC)CC=C2C(=O)C=C[C@@H]2CC=CCCCC(=O)O[C@@H](CCCCC)CC=C2C(=O)C=C[C@@H]2CC=CCCCC(=O)O1
inactive: [2] 63.7% [7.9 µM] | [5] 57.5% [7.9 µM] | [6] 19.6% [7.9 µM] | [10] 73.1% [7.9 µM]
active: [1] -5.92% [7.9 µM] | [3] -10.5% [7.9 µM] | [4] 9.76% [7.9 µM] | [8] 9.35% [7.9 µM]

O=C(O[C@@H]1Cc2c(O)cc(O)cc2O[C@@H]1c1cc(O)c(O)c(O)c1)c1cc(O)c2c(c1)OCO2
inactive: [1] 102% | [2] 102% | [3] 98.6% | [4] 92.2% | [5] 88.4% | [6] 112% | [7] 94.4% | [10] 117% | [8] 93% | [9] 81.5%

CCN1CCN(c2nc(C)cc(N(CCCNc3ccnc4cc(Cl)ccc34)Cc3ccco3)n2)CC1
inactive: [1] 75.1% | [2] 63.1% | [3] 50.6% | [4] 33.1% | [5] 108% | [6] 30.2% | [10] 78.1% | [8] 42%

Cc1c(C)c2c(c(C)c1NC(=O)CCCCCCC(=O)O)CCC(C)(CCCC(C)CCCC(C)CCCC(C)C)O2 (stereo not given)
inactive: [1] 43.2% | [2] 86.3% | [3] 77.5% | [4] 75.7% | [5] 87.6% | [6] 101% | [7] 100% | [8] 71.3% | [9] 76.7%

O=C(O)c1cccc2c1Cc1cc([N+](=O)[O-])ccc1-2
inactive: [1] 102% | [2] 61.9% | [3] 103% | [4] 103% | [5] 123% | [6] 102% | [7] 89.5% | [10] 93.1% | [9] 94%

CCN1CCN(C(=O)[C@]23CCC(C)(C)C[C@@H]2C2=CC[C@@H]4[C@@]5(C)C/C(=C/c6ccncc6)C(=O)C(C)(C)[C@@H]5CC[C@@]4(C)[C@]2(C)CC3)CC1
inactive: [2] 15.3% | [5] 32.3% | [7] 23.2%
active: [1] -30.8% | [3] -70.1% | [4] -92.7% | [6] 3.29% | [10] -22.6% | [8] 3.73% | [9] -12.2%

N#Cc1c(-c2ccco2)nc2c(c(-c3ccccc3)nn2-c2ccccc2)c1-c1ccc(O)cc1
inactive: [1] 70.4% | [2] 56.4% | [3] 82.4% | [4] 92% | [5] 89.2% | [6] 72.4% | [7] 58.9% | [10] 90.9% | [8] 41.5%
active: [9] 9.84%

Cc1cc(N(CCCNc2ccnc3cc(Cl)ccc23)Cc2ccco2)nc(N2CCOCC2)n1
inactive: [1] 93.2% | [2] 67.6% | [3] 67.4% | [4] 46.8% | [5] 110% | [6] 95.3% | [10] 59.1% | [8] 69.2% | [9] 63.7%

Cc1ccc(-c2nc([P+](c3ccccc3)(c3ccccc3)c3ccccc3)c(N3CCOCC3)o2)cc1
active: [1] -18.7% | [3] 1.43% | [6] 8.24% | [8] 8.32% | [9] -8.12%
inactive: [2] 17.6% | [4] 12% | [5] 20.8% | [7] 13.1%

CCC(=O)c1c(C)[nH]c(C)c1C
active: [6] -33.4%
inactive: [1] 16.6% | [2] 103% | [3] 95.5% | [4] 67.1% | [5] 99.4% | [7] 46.4% | [10] 103% | [8] 98.5% | [9] 84%
